{"source": "PubChem BioAssay AID624263", "about": "(National Center for Advancing Translational Sciences (NCATS), 2012)", "note": "The campaign covered roughly 410,000 compounds. About 820 (0.2%) were called active. Another 2% or so got no clear call; they are omitted. Calls come from the whole dose curve; as a rule, active = well fitted activation curve with a large enough effect; inconclusive = small, poorly fitted or top-dose-only effect; inactive = flat fitted curve, though single readings scatter; cell line not stated here. This excerpt belongs to a sample that is enriched for actives. Potency is the fitted concentration of half-maximal effect."}
{"assay": "A Quantitative High throughput Screen to Identify Chemical Modulators of PINK1 Expression; note: nearly all actives have a fitted effect of over 65% in size; for activation (PINK1 increase): % of control where 0% means no effect", "details": "PINK1 immunofluorescence, high-content cytometry, 24 h; series mostly up to 76.6 µM; activation (PINK1 increase): at the top concentration", "from_the_text": "The overall goal of this project is to develop new tools for understanding and treating the mitochondrial basis for neurodegenerative disease such as Parkinson's disease (PD). The PINK1 campaign was developed from recent data pointing towards mitochondrial dysfunction as a major contributor to dopaminergic neuron loss. The discovery of PINK1/Parkin mediated mitophagy has highlighted the potential for mitochondrial quality control as a novel target for therapeutic intervention. […] A second aim of this project is the development of chemical probes to study the mechanics of mitochondrial quality control. As the PINK1/Parkin mitophagy pathway is a relative recent discovery, no specific chemical probes are available that modulate the process. Presently, only crude tools that cause nonspecific mitochondrial damage are available. To advance the understanding of mitophagy, specific, well characterized chemicals that target various steps of mitophagy regulation need to be developed. New chemical probes may have the ability to dynamically manipulate mitophagy in model organisms such as rodents and zebrafish, advancing our understanding of the process in development and disease. This HTS campaign seeks to discover an activator of PINK1 expression by modulation at the level of post-translational processing.\nThe PINK1 assay determines the amount and localization of PINK1 protein in a cell using a combination of immunofluorescence and cell staining. The goal of the assay is to determine small molecules that can increase the expression of Pink1 on or inside the cell's mitochondria (ideally without mitochondrial depolarization) using a stable cell line. Since PINK1 protein is rapidly degraded in un-perturbed cells, compounds that induce the enhancement of PINK1 protein expression are identified by determining PINK1 immunofluorescence in conjunction with a mitochondrial, cell, and nuclear marker post fixation. To facilitate rapid high content screening, the primary assay is run in a decision-based HTS mode where compound titration data collected by laser-scanning microplate cytometers is processed and only promising compound series are passed off for high content drill down.\n1 Add cells to black, clear-bottom, low-base 1536-well plates 6 uL (250 cells/well)\n2 Incubate in TC incubator (12 hours)\n3 Pin compounds or DMSO controls 23 nL (5 concentrations per compound set)\n4 Dispense CCCP to control columns\n5 Incubate in TC incubator 24 hours\n6 Aspirate media and fix cells (5 uL of fixative containing nuclear dye)\n7 Incubate 15 minutes at RT\n8 Wash in PBSTween (12 uL/well)\n9 Wash in PBSTriton (12 uL/well)\n10 Aspirate wash and add Blocking buffer (4 uL/well)\n12 Aspirate block and add primary antibodies 3.5 (uL/well)\n13 Incubate 12 hours at 10 degrees C\n14 Wash in PBSTween-20 two times (12 uL/well)\n15 Aspirate wash and add secondary antibodies (12 uL/well)\n17 Wash in PBSTween (12 uL/well)\n18 Wash in PBSTween with cell stain (12 uL/well)\n19 Read plates on Acumen EX3 and determine Wells2Cells coordinates"}
{"smiles": "COCCCNC(=O)/C(C#N)=C/c1c(N2CCCCCC2)nc2ccccn2c1=O", "activation (PINK1 increase)": "0.655% (inactive)"}
{"smiles": "CCC(=O)Nc1cccc(NC(=O)CSc2nnc(-c3ccc(NS(C)(=O)=O)cc3)n2C)c1", "activation (PINK1 increase)": "-1.24% (inactive)"}
{"smiles": "O=C(c1cc(C(F)(F)F)cc(C(F)(F)F)c1)N1CCC[C@@]2(CCN(c3ccccn3)C2)C1", "activation (PINK1 increase)": "1.27% (inactive)"}
{"smiles": "COc1ccccc1-c1ccnc(-n2ncc(C(=O)NCCCN3CCOCC3)c2C)n1", "activation (PINK1 increase)": "0.284% (inactive)"}
{"smiles": "Cc1cc(-c2ccnc(-n3ncc(C(=O)NC(C)(C)CO)c3C3CC3)n2)c(C)s1", "activation (PINK1 increase)": "0.0821% (inactive)"}
{"smiles": "COCC(C)NC(=O)c1ccc(-n2nc(C(F)(F)F)cc2-c2cccs2)cc1", "note": "(centres undefined)", "activation (PINK1 increase)": "-2.38% (inactive)"}
{"smiles": "O=C(CCc1ccccc1)Nc1ncc([N+](=O)[O-])s1", "Potency": "20 µM (active)"}
{"smiles": "COc1ccc(OC)c2sc(N3CCN(C(=O)C4COc5ccccc5O4)CC3)nc12", "note": "(centres undefined)", "activation (PINK1 increase)": "-0.0279% (inactive)"}
{"smiles": "Cc1ccc(C(=O)Nc2nc(-c3ccccc3)ns2)cc1", "activation (PINK1 increase)": "14.4% (inactive)"}
{"smiles": "O=C(CCc1ccccc1)Nc1ccc(NC(=O)C2CCCCC2)nc1", "activation (PINK1 increase)": "9.37% (inactive)"}
{"smiles": "COc1ccc2c(c1)c(=Cc1ccc(N(C)C)cc1)c1cc(-c3ccccc3)[n+](C)n12", "activation (PINK1 increase)": "-1.26% (inactive)"}
{"smiles": "CO[C@H]1[C@H](NC(=O)C(C)C)c2ccccc2C12CCN(Cc1cnc(N(C)C)s1)CC2", "activation (PINK1 increase)": "0.667% (inactive)"}
{"smiles": "CCOc1ccc(CCNC(=O)c2csc3c2CCCCC3)cc1", "activation (PINK1 increase)": "2.82% (inactive)"}
{"smiles": "CC1(C)Cc2ccccc2-c2c[nH]c(=O)n21", "activation (PINK1 increase)": "-0.443% (inactive)"}
{"smiles": "CC(=O)Nc1cc(C(=O)N2CCc3c(Cl)cccc3C2)cc2ncn(CCc3ccccn3)c12", "activation (PINK1 increase)": "-0.966% (inactive)"}
{"smiles": "CC(O)(COc1ccccc1)c1ccc2c(c1)CN(Cc1cn[nH]c1-c1ccc(F)cc1)CCO2", "note": "(centres undefined)", "activation (PINK1 increase)": "-0.0916% (inactive)"}
{"smiles": "O=c1c(CN2CCOc3ccc(CN4CCC(Oc5cccnc5)CC4)cc3C2)coc2ccccc12", "activation (PINK1 increase)": "-0.312% (inactive)"}
{"smiles": "CCOC(=O)c1ccc(NC(=O)c2csc3c2CCCCC3)cc1", "activation (PINK1 increase)": "3.73% (inactive)"}
{"smiles": "CCc1cccc(NC(=S)N(CCN(C)C)C2CCN(C(C)C)CC2)c1", "activation (PINK1 increase)": "-1.23% (inactive)"}
{"smiles": "CCc1ccc2c(c1)cc(CN(C(=S)Nc1ccccc1Cl)C1CC1)c1nnnn12", "Potency": "12.6 µM (active)"}
{"smiles": "CC(C)(C)C1CCC(NC(=O)c2cnn3c2NC(=C2CC2)C=C3C(F)F)CC1", "note": "(centres undefined)", "activation (PINK1 increase)": "-0.21% (inactive)"}
{"smiles": "CC(C)(C(=O)NO)c1ccccc1", "activation (PINK1 increase)": "0.961% (inactive)"}
{"smiles": "CC(C)Cc1cc(C(=O)Nc2cc(Br)ccc2O)no1", "Potency": "44.7 µM (active)"}
{"smiles": "CC(C)S(=O)(=O)c1csc(NC(=O)Nc2ccc(Cl)cc2)c1Cl", "Potency": "15.8 µM (active)"}
{"smiles": "CCc1noc(C)c1C(=O)NCCN1Cc2cc(OC)ccc2OC(CC)C1", "note": "(centres undefined)", "activation (PINK1 increase)": "-0.237% (inactive)"}
{"smiles": "COc1cccc(CN2CCC3(CC2)c2ccccc2[C@@H](NC(=O)c2ccccc2OC)[C@@H]3O)c1", "activation (PINK1 increase)": "2.04% (inactive)"}
{"smiles": "COc1ccccc1CNC(=O)C1CCN(C(=O)[C@@H]2Cc3ccccc3CN2)CC1", "activation (PINK1 increase)": "-0.408% (inactive)"}
{"smiles": "C=C1C=C(C)n2ncc(C(=O)Nc3ccccc3O)c2N1", "activation (PINK1 increase)": "1.83% (inactive)"}
{"smiles": "CCCOc1ccc(F)cc1-c1cc(C(=O)Nc2ccc(F)c(Cl)c2)[nH]n1", "Potency": "39.8 µM (active)"}
{"smiles": "S=c1[nH]c(=S)c2n[nH]nc2[nH]1", "activation (PINK1 increase)": "0.817% (inactive)"}
{"smiles": "CN(C)c1ccc(C=Nc2ccc(/C=C/c3ccnc4ccccc34)cc2)cc1", "activation (PINK1 increase)": "-0.636% (inactive)"}
{"smiles": "CC(C)C(=O)NC(C)c1nnc2n1CCN(Cc1cccc3ncccc13)CC2", "note": "(centres undefined)", "activation (PINK1 increase)": "-0.848% (inactive)"}
{"smiles": "Cc1cnc(C(=O)N2CCOc3ccc(CN4CCCC(C(=O)c5cccnc5)C4)cc3C2)[nH]1", "note": "(centres undefined)", "activation (PINK1 increase)": "-0.535% (inactive)"}
{"smiles": "O=C(c1cn(CC2CCCN(Cc3cc4ccccc4s3)C2)nn1)N1CCCC1", "note": "(centres undefined)", "activation (PINK1 increase)": "-0.201% (inactive)"}
{"smiles": "CNCCCOc1cc2nc(N3CCCN(C)CC3)nc(NC3CCN(C)CC3)c2cc1OC", "activation (PINK1 increase)": "0.921% (inactive)"}
{"smiles": "Cc1cc(C(=O)NCC2Cc3cccc(-c4cncnc4)c3O2)c(C)o1", "note": "(centres undefined)", "activation (PINK1 increase)": "0.573% (inactive)"}
{"smiles": "O=[N+]([O-])c1ccc(NS(=O)(=O)c2ccccc2)c(Cl)c1", "Potency": "39.8 µM (active)"}
{"smiles": "Cc1ccc(C)c(NC(=S)NCC(c2cccnc2)N2CCOCC2)c1", "note": "(centres undefined)", "activation (PINK1 increase)": "-1.64% (inactive)"}
{"smiles": "Cc1cccc2c3c(ccc12)C1=C(C(=O)C3=O)C(C)CO1", "note": "(centres undefined)", "activation (PINK1 increase)": "8.81% (inactive)"}
{"smiles": "Cc1cc(C)cc(CN2CCc3nnc(C(NS(C)(=O)=O)C(C)C)n3CC2)c1", "note": "(centres undefined)", "activation (PINK1 increase)": "-0.82% (inactive)"}
{"smiles": "COc1ccc(CN2CCC3(CCC(CNC(=O)c4ccco4)O3)CC2)cc1OC", "note": "(centres undefined)", "activation (PINK1 increase)": "1.17% (inactive)"}
{"smiles": "CCOC(=O)N1CCN(Cc2ccc3c(c2)CN(C(=O)c2cccc(-n4cccn4)c2)CCO3)CC1", "activation (PINK1 increase)": "-0.805% (inactive)"}
{"smiles": "COCCN1CCN(C(=O)c2sc3ncnc(NCC4CCCO4)c3c2C)CC1", "note": "(centres undefined)", "activation (PINK1 increase)": "0.389% (inactive)"}
{"smiles": "CCCS(=O)(=O)NCc1c(C)ncc2c1CCN(C(=O)c1ccc(F)c(F)c1)C2", "activation (PINK1 increase)": "0.24% (inactive)"}
{"smiles": "CC1(C(=O)NCCc2c[nH]c3ccccc23)C=CC2(CCCCC2)N1C(=O)c1ccccc1", "note": "(centres undefined)", "activation (PINK1 increase)": "-0.269% (inactive)"}
{"smiles": "CC(/C=C/c1ccco1)=N/NC(=O)C1COc2ccccc2O1", "note": "(centres undefined)", "activation (PINK1 increase)": "9.76% (inactive)"}
{"smiles": "Cc1ccc(OCC(O)CN2CCN(CC(O)COc3ccc(C)cc3Cl)CC2)c(Cl)c1", "note": "(centres undefined)", "Potency": "11.2 µM (active)"}
{"smiles": "O=C(NNS(=O)(=O)c1ccc(F)cc1)c1ccc([N+](=O)[O-])cc1Cl", "activation (PINK1 increase)": "1.65% (inactive)"}
{"smiles": "CCC1(C2CCN(C(=O)c3cccc(F)c3F)CC2)NC(=O)N(CCc2scnc2C)C1=O", "note": "(centres undefined)", "activation (PINK1 increase)": "0.188% (inactive)"}
